# Data taken from PubChem BioAssay AID1159580 (chemical genetic matrix, 2015).
# In all, about 5,500 compounds went through this assay and about 2,000 (36%) were called active. About 18% were inconclusive and are not listed. Some of the results follow. Unmarked numbers belong to inactive results. Rule as the data show it: active = normalized growth mostly below about 0.91 (no sharp cut-off); inconclusive = no clear call, values can overlap the other calls; inactive = mostly above about 0.92.
# Test: chemical genetic growth profiling, strain panel (AID 1159580);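 also: tested at 20 µM; growth read once vehicle control cultures reached saturation at 30 °C; 1 = growth at the plate median or of vehicle wells; lower values mean less growth of the strain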
# Conditions: S. cerevisiae deletion strains, growth OD
# [1] = locus YAR019C, strain CDC15, hits give low values
# [2] = locus YBL105C, strain PKC1, hits give low values
# [3] = locus YBR135W, strain CKS1, hits give low values
# [4] = locus YBR136W, strain MEC1, hits give low values
# [5] = locus YBR160W, strain CDC28, hits give low values
# [6] = locus YDL017W, strain CDC7, hits give low values
# [7] = locus YDL028C, strain MPS1, hits give low values
# [8] = locus YDL101C, strain DUN1, hits give low values
# [9] = locus YDL108W, strain KIN28, hits give low values
# [10] = locus YDL132W, strain cdc53, hits give low values
# [11] = locus YDL214C, strain PRR2, hits give low values
# [12] = locus YDR052C, strain DBF4, hits give low values
# [13] = locus YDR054C, strain cdc34, hits give low values
# [14] = locus YDR226W, strain ADK1, hits give low values
# [15] = locus YDR477W, strain SNF1, hits give low values
# [16] = locus YER123W, strain YCK3, hits give low values
# [17] = locus YER133W, strain GLC7, hits give low values
# [18] = locus YFL009W, strain cdc4, hits give low values
# [19] = locus YFL029C, strain CAK1, hits give low values
# [20] = locus YFR003C, strain YPI1, hits give low values
# [21] = locus YFR019W, strain FAB1, hits give low values
# [22] = locus YFR028C, strain CDC14, hits give low values
# [23] = locus YGR040W, strain KSS1, hits give low values
# [24] = locus YGR052W, strain FMP48, hits give low values
# [25] = locus YGR092W, strain DBF2, hits give low values
# [26] = locus YHR030C, strain SLT2, hits give low values
# [27] = locus YHR079C, strain IRE1, hits give low values
# [28] = locus YHR082C, strain KSP1, hits give low values
# [29] = locus YHR205W, strain SCH9, hits give low values
# [30] = locus YIL147C, strain SLN1, hits give low values
# [31] = locus YJL095W, strain BCK1, hits give low values
# [32] = locus YJL157C, strain FAR1, hits give low values
# [33] = locus YJR016C, strain ILV3, hits give low values
# [34] = locus YJR066W, strain TOR1 (second series), hits give low values
# [35] = locus YJR066W, strain TOR1, hits give low values
# [36] = locus YKL048C, strain ELM1, hits give low values
# [37] = locus YKL067W, strain YNK1, hits give low values
# [38] = locus YKL101W, strain HSL1, hits give low values
# [39] = locus YKL193C, strain SDS22, hits give low values
# [40] = locus YKL203C, strain TOR2, hits give low values
# [41] = locus YLR113W, strain HOG1, hits give low values
# [42] = locus YLR133W, strain CKI1, hits give low values
# [43] = locus YLR403W, strain SFP1, hits give low values
# [44] = locus YML070W, strain DAK1, hits give low values
# [45] = locus YMR001C, strain CDC5, hits give low values
# [46] = locus YMR205C, strain PFK2 (second series), hits give low values
# [47] = locus YMR277W, strain FCP1, hits give low values
# [48] = locus YNL006W, strain LST8, hits give low values
# [49] = locus YNL020C, strain ARK1, hits give low values
# [50] = locus YNL161W, strain CBK1, hits give low values
# [51] = locus YNL183C, strain NPR1, hits give low values
# [52] = locus YNL207W, strain RIO2, hits give low values
# [53] = locus YNL222W, strain SSU72, hits give low values
# [54] = locus YNL307C, strain MCK1 (second series), hits give low values
# [55] = locus YOL078W, strain AVO1, hits give low values
# [56] = locus YOL136C, strain PFK27, hits give low values
# [57] = locus YOR061W, strain CKA2, hits give low values
# [58] = locus YOR119C, strain RIO1, hits give low values
# [59] = locus YOR231W, strain MKK1, hits give low values
# [60] = locus YOR329C, strain SCD5, hits give low values
# [61] = locus YPL031C, strain PHO85, hits give low values
# [62] = locus YPL153C, strain RAD53, hits give low values
# [63] = locus YPL204W, strain HRR25, hits give low values
# [64] = locus YPL209C, strain IPL1, hits give low values
# [65] = locus YPL256C, strain CLN2, hits give low values
# [66] = locus YPR025C, strain CCL1, hits give low values
# [67] = locus YPR106W, strain ISR1, hits give low values
# [68] = locus YPR111W, strain DBF20, hits give low values
# [69] = strain NNK1, hits give low values
# [70] = strain TSCII, hits give low values
smiles,measurement,setting,value
COc1ccc(CC2CCC(=NOC(=O)c3ccc(C(C)(C)C)cc3)CC2)cc1 (centres undefined),normalized growth,[1],0.991
same,normalized growth,[2],1.01
same,normalized growth,[3],0.988
same,normalized growth,[4],0.985
same,normalized growth,[5],0.993
same,normalized growth,[6],0.982
same,normalized growth,[7],0.984
same,normalized growth,[8],0.977
same,normalized growth,[9],0.984
same,normalized growth,[10],0.977
same,normalized growth,[11],0.947
same,normalized growth,[12],0.975
same,normalized growth,[13],0.98
same,normalized growth,[14],0.979
same,normalized growth,[15],0.946
same,normalized growth,[16],0.927
same,normalized growth,[17],0.936
same,normalized growth,[18],0.969
same,normalized growth,[19],0.988
same,normalized growth,[20],0.983
same,normalized growth,[21],0.972
same,normalized growth,[22],0.975
same,normalized growth,[23],0.936
same,normalized growth,[24],0.958
same,normalized growth,[25],0.999
same,normalized growth,[26],0.828 (active)
same,normalized growth,[27],0.999
same,normalized growth,[28],1.01
same,normalized growth,[29],0.999
same,normalized growth,[30],0.978
same,normalized growth,[31],0.952
same,normalized growth,"locus YJL128C, strain PBS2, hits give low values",0.993
same,normalized growth,[32],0.955
same,normalized growth,[33],0.99
same,normalized growth,[34],0.909
same,normalized growth,[35],1.06
same,normalized growth,[36],0.953
same,normalized growth,[37],0.951
same,normalized growth,[38],0.941
same,normalized growth,[39],0.987
same,normalized growth,[40],1.01
same,normalized growth,[41],0.844 (active)
same,normalized growth,[42],0.961
same,normalized growth,[43],1.01
same,normalized growth,[44],0.93
same,normalized growth,[45],0.986
same,normalized growth,[46],0.959
same,normalized growth,[47],0.976
same,normalized growth,[48],1
same,normalized growth,[49],0.964
same,normalized growth,[50],0.994
same,normalized growth,[51],1.06
same,normalized growth,[52],0.973
same,normalized growth,[53],0.993
same,normalized growth,[54],0.94
same,normalized growth,[55],0.988
same,normalized growth,[56],0.956
same,normalized growth,[57],0.963
same,normalized growth,[58],1.02
same,normalized growth,[59],0.975
same,normalized growth,[60],0.998
same,normalized growth,[61],0.937
same,normalized growth,[62],0.924
same,normalized growth,[63],0.916
same,normalized growth,[64],0.988
same,normalized growth,[65],0.881
same,normalized growth,[66],0.999
same,normalized growth,[67],0.986
same,normalized growth,[68],0.98
same,normalized growth,[69],0.977
same,normalized growth,[70],0.978
COc1ccc(CC2CCC(=NOC(=O)c3c(Cl)cccc3Cl)CC2)cc1 (centres undefined),normalized growth,[1],1.03
same,normalized growth,[2],1.06 [resistant] (active)
same,normalized growth,[3],1.04
same,normalized growth,[4],1.05
same,normalized growth,[5],1.05
same,normalized growth,[6],1.04
same,normalized growth,[7],1.04
same,normalized growth,[8],0.994
same,normalized growth,[9],1.04
same,normalized growth,[10],1.01
same,normalized growth,[11],0.948
same,normalized growth,[12],0.99
same,normalized growth,[13],1.02
same,normalized growth,[14],1.02
same,normalized growth,[15],0.956
same,normalized growth,[16],0.938
same,normalized growth,[17],0.949
same,normalized growth,[18],1.02
same,normalized growth,[19],1.03
same,normalized growth,[20],1.04
same,normalized growth,[21],0.971
same,normalized growth,[22],1
same,normalized growth,[23],0.957
same,normalized growth,[24],0.98
same,normalized growth,[25],1.01
same,normalized growth,[26],0.829 (active)
same,normalized growth,[27],1
same,normalized growth,[28],1.03
same,normalized growth,[29],1
same,normalized growth,[30],1.04
same,normalized growth,[31],0.984
same,normalized growth,[32],0.962
same,normalized growth,[33],1.01
same,normalized growth,[34],0.928
same,normalized growth,[35],1.06
same,normalized growth,[36],0.976
same,normalized growth,[37],0.959
same,normalized growth,[38],0.966
same,normalized growth,[39],1.02
same,normalized growth,[40],1.01
same,normalized growth,[41],0.854 (active)
same,normalized growth,[42],0.98
same,normalized growth,[43],1.01
same,normalized growth,[44],0.953
same,normalized growth,[45],1.03
same,normalized growth,[46],0.962
same,normalized growth,[47],1.02
same,normalized growth,[48],1.05
same,normalized growth,[49],0.977
same,normalized growth,[50],1.05
same,normalized growth,[51],1.05
same,normalized growth,[52],1.01
same,normalized growth,[53],1.06
same,normalized growth,[54],0.963
same,normalized growth,[55],1.03
same,normalized growth,[56],0.961
same,normalized growth,[57],0.971
same,normalized growth,[58],1.03
same,normalized growth,[59],1.02
same,normalized growth,[60],1.05
same,normalized growth,[61],0.952
same,normalized growth,[62],0.948
same,normalized growth,[63],0.929
same,normalized growth,[64],1.04
same,normalized growth,[65],0.941
same,normalized growth,[66],1.06 [resistant] (active)
same,normalized growth,[67],1.04
same,normalized growth,[68],1.04
same,normalized growth,[69],1.03
same,normalized growth,[70],1.02
COc1ccc(C(=O)C2CCNCC2)cc1,normalized growth,"locus YAL013W, strain DEP1, hits give low values",0.991
same,normalized growth,"locus YBR229C, strain ROT2, hits give low values",0.974
same,normalized growth,[8],0.972
same,normalized growth,"locus YDR150W, strain NUM1, hits give low values",1.03
same,normalized growth,"locus YEL061C, strain CIN8, hits give low values",1.01
same,normalized growth,"locus YGR078C, strain PAC10, hits give low values",0.99
same,normalized growth,"locus YGR229C, strain SMI1, hits give low values",1.01
same,normalized growth,[26],1.06
same,normalized growth,"locus YHR087W, strain rtc3, hits give low values",0.974
same,normalized growth,"locus YJL187C, strain SWE1, hits give low values",1
same,normalized growth,"locus YJR043C, strain POL32, hits give low values",1.01
same,normalized growth,"locus YJR075W, strain HOC1, hits give low values",1.01
same,normalized growth,"locus YKL190W, strain CNB1, hits give low values",1
same,normalized growth,"locus YLR039C, strain RIC1, hits give low values",1
same,normalized growth,"locus YLR058C, strain SHM2 (second series), hits give low values",0.988
same,normalized growth,"locus YLR085C, strain ARP6, hits give low values",1.09
same,normalized growth,"locus YLR262C, strain YPT6, hits give low values",0.998
same,normalized growth,"locus YML094W, strain GIM5, hits give low values",0.969
same,normalized growth,"locus YMR219W, strain ESC1, hits give low values",0.998
same,normalized growth,"locus YMR263W, strain SAP30, hits give low values",1.02
same,normalized growth,"locus YNL128W, strain TEP1, hits give low values",0.983
same,normalized growth,"locus YNL153C, strain GIM3, hits give low values",1.02
same,normalized growth,"locus YNL298W, strain CLA4 (second series), hits give low values",0.998
same,normalized growth,"locus YNL322C, strain KRE1, hits give low values",1
same,normalized growth,"locus YNR030W, strain Alg12, hits give low values",1.01
same,normalized growth,"locus YPL055C, strain LGE1, hits give low values",1.01
same,normalized growth,"locus YPL241C, strain CIN2, hits give low values",1.07
same,normalized growth,"locus YPR135W, strain CTF4, hits give low values",0.995
